According to PubChem BioAssay (NCATS):
Values joined by “and” are separate entries in the source; they are usually repeats but may differ in a detail not shown here. Equal entries are not always repeated. Results filed as inconclusive are left out. Active and inactive are the calls of the source. Unless noted, calls follow the shape of the dose curve; as a rule, active = well fitted curve in the direction sought with a large enough effect; inconclusive = small, poorly fitted or top-dose-only effect, or another doubt; inactive = no such curve, though single readings can be large; an effect the other way counts as inactive or inconclusive.

Tests used:
[1] = AP1 Signaling Pathway (AID 357; active = well fitted curve in either direction with a large enough effect, not every such curve was filed as active;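 also: ME-180 reporter cells stimulated with EGF at its EC50 level; % is scaled to controls: 0 for no effect and ±100 for the full control effect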); settings: ME-180 AP-1-bla reporter, EGF-induced, beta-lactamase ratio, 5 h; at 7.69 µM (top of the series) unless noted
Method in brief: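 Read-out was the 460nm/530nm emission ratio (excitation 405nm) after CCF4 loading for 2.5 hours at room temperature. Cells carried an AP-1-driven beta-lactamase reporter, were stimulated with EC50 EGF plus compound for 5 hours, and AC50 values came from titrations.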

[2] = NFAT Signaling Pathway (AID 444; active = well fitted curve in either direction with a large enough effect, not every such curve was filed as active;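 also: carbachol stimulus at about its EC50 of 1 µM final; % is scaled to controls: 0 for no effect and ±100 for the full control effect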); settings: Jurkat NFAT-bla M1, carbachol, beta-lactamase ratio, 5 h; at 7.69 µM (top of the series) unless noted
Method in brief: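 Read-out: CCF4 FRET ratio (460 nm/530 nm) after 1 h RT dye loading, used for %activity and AC50 from titration series. Cells: Jurkat NFAT-β-lactamase/M1 line, treated with compound plus 1 uM carbachol for 5 h, 37 °C.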

[3] = molecular target: Glucocorticoid receptor (Homo sapiens) (UniProt P04150); assay: GR-GFP Redistribution (AID 450;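 active = compounds whose dose series gives a full or clear partial fitted curve of increased nuclear translocation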; also: potency is read from the fitted curve at half-maximal effect); settings: U2OS GR-GFP nuclear translocation, laser cytometry, 2 h
Chain of Glucocorticoid receptor (Homo sapiens) (P04150 whole entry, looked up, the tested form may be a part): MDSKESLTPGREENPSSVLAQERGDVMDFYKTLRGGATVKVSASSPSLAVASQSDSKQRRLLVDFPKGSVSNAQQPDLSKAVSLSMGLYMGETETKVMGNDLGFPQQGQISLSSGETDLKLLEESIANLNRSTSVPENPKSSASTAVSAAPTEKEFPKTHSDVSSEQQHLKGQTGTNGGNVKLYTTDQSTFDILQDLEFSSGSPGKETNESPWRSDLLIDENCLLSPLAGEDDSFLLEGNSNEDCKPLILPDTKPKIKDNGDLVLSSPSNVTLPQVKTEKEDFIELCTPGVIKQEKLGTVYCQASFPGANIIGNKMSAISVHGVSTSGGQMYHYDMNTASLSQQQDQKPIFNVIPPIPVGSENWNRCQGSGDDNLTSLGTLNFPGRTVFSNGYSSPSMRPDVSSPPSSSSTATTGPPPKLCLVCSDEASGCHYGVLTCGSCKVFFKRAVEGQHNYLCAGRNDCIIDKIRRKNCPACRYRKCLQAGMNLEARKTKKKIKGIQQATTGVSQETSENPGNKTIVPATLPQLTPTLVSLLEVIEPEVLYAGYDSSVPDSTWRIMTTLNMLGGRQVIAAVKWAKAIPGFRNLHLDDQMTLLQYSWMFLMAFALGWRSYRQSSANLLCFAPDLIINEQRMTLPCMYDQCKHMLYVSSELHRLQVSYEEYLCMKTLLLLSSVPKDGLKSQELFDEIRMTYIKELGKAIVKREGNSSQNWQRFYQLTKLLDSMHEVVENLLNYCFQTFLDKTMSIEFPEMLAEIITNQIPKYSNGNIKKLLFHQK

[4] = molecular target: Glucocorticoid receptor (Homo sapiens) (UniProt P04150); assay: GR-EFC Redistribution (AID 451; calls by dose curve; also: potency is read from the fitted curve at half-maximal effect); settings: CHO-K1 GR-EFC translocation, beta-gal luminescence, 2 h
Method in brief: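 Translocation of GR-ED fusion to nuclear EA restores b-gal, read by luminescence after 1 h room-temperature detection. Engineered CHO-K1 biosensor cells, 1,000/well, exposed 2 h at 37 C to titrations up to 46 uM final.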

[5] = molecular target: Mitogen-activated protein kinase 10 (Mus musculus) (UniProt Q61831); assay: JNK3 AlphaScreen Assay (AID 530; active = well fitted curve in either direction with a large enough effect, not every such curve was filed as active;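 also: kinase came from lysate of stimulated human HepG2 cells; signal reports phosphorylation of biotinylated GST-cJun 1-79 at Ser73 with 10 µM ATP; % is scaled to controls: 0 for no effect and ±100 for the full control effect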)
Method in brief: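 qHTS titrations with 15 min compound pre-incubation before adding ATP (10 uM final). Read-out: AlphaScreen of Ser73-phosphorylated biotin-GST-cJun using HepG2 lysate JNK3 activated by IL-1β and TNFα.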

[6] = molecular target: 3',5'-cyclic-AMP phosphodiesterase 4B (Homo sapiens) (UniProt Q07343); assay: qHTS Assay for Inhibitors of PDE-IV (AID 607; active = well fitted activation curve with a large enough effect in the main read-out, with a control signal flat, not every such curve was filed as active; also: % of control where 0% means no effect)
Chain of 3',5'-cyclic-AMP phosphodiesterase 4B (Homo sapiens) (Q07343 whole entry, looked up): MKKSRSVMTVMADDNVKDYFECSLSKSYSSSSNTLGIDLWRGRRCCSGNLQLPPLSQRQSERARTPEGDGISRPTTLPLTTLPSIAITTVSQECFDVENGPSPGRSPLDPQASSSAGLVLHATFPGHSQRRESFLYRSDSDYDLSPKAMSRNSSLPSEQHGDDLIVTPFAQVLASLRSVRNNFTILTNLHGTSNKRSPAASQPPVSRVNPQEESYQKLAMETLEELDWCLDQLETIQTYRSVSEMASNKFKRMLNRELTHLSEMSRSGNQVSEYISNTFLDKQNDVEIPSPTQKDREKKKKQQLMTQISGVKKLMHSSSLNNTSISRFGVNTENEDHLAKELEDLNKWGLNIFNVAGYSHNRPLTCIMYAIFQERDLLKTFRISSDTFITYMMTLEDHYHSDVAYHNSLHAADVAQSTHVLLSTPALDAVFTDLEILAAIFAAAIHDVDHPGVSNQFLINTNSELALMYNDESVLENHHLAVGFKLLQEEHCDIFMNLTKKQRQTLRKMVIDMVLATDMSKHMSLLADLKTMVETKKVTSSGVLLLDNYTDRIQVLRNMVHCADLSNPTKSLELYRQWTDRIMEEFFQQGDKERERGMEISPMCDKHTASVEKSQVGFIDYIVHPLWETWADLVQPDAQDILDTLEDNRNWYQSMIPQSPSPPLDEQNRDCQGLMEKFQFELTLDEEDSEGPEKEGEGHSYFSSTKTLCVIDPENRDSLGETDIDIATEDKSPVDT
Method in brief: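 Live HEK293 cells with a modified cyclic nucleotide-gated (CNG) channel report intracellular cAMP via membrane-potential dye fluorescence (ex 535/em 590 nm). Endogenous PDE-IV was targeted. Compounds were tested at up to 22.9 uM final; RO 20-1724 100 uM served as control.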

[7] = molecular target: Cytochrome P450 3A4 (Homo sapiens) (UniProt P08684); assay: qHTS Assay for Inhibitors and Substrates of Cytochrome P450 3A4 (AID 884); also: % is scaled to controls: 0 for no effect and ±100 for the full control effect; nearly all actives have a fitted effect of over 50% in size
Chain of Cytochrome P450 3A4 (Homo sapiens) (P08684 whole entry, looked up): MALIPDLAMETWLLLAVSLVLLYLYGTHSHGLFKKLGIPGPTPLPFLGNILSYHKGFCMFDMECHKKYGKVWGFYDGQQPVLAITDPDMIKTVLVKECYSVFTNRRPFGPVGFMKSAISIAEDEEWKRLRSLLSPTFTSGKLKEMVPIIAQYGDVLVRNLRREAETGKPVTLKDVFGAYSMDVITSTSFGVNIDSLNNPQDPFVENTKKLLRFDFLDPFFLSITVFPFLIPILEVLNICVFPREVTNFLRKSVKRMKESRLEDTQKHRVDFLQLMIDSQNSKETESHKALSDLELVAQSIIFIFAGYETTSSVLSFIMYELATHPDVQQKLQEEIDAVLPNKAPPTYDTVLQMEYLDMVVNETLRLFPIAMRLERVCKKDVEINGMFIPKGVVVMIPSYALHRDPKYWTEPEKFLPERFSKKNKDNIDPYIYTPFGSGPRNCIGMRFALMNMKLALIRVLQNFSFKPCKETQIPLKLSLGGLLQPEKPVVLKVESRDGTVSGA
Method in brief: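 Luminescent readout of luciferin produced by CYP3A4 (20 nM) dealkylation of Luciferin-PPXE, 25 uM (its KM). NADPH-driven reaction ran 60 min at RT after 10 min compound preincubation; data scaled to 57 uM ketoconazole as 100% inhibition.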

[8] = molecular target: Cytochrome P450 3A4 (Homo sapiens) (UniProt P08684); assay: qHTS Assay for Activators of Cytochrome P450 3A4 (AID 885); also: nearly all actives have a fitted effect of over 65% in size
Method in brief: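 Using 20nM recombinant human CYP3A4 in potassium phosphate (200mM), substrate Luciferin-PPXE at 25uM, luminescent luciferin detection followed a 60-min RT NADPH reaction; data scaled to 57 uM ketoconazole.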

[9] = Confirmation and Secondary Assay for Modulators of Hemoglobin Beta Chain Splicing at IVS2 654 locus (AID 910);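 also: HeLa cells stably carrying EGFP split by mutant beta-globin IVS2-654 intron; % of control where 0% means no effect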
Method in brief: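 Readout: per-well total peak green fluorescence (488 nm ex, 500–520 nm em) from objects 5–250 µm, reflecting correct splicing of an EGFP-654 reporter. Compounds were applied for 2 days at 37 °C to overnight-plated HeLa EGFP-654 cells; controls were DMSO and 500 nM IVS2-654 PNA.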

[10] = qHTS Assay for Identification of Small Molecule Agonists for Hypoxia Response Element Signaling Pathway (AID 914; active = well fitted activation curve with a large enough effect in the signal ratio, with a control signal flat, not every such curve was filed as active; the % refers to the signal ratio; also: potency is read from the fitted curve at half-maximal effect); settings: ME-180 HRE-bla reporter, beta-lactamase ratio, CoCl2, 17 h; activation: stronger effect = higher value
Method in brief: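 HRE-bla ME-180 cells with beta-lactamase reporter under hypoxia response element, compounds with EC50 CoCl2 for 17 hours at 37 C. CCF4 substrate, 460nm/530nm emission ratio gave %Activity; AC50 from titration series.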

[11] = Confirmation and Secondary Assay for Modulators of Hemoglobin Beta Chain Splicing at IVS2 705 locus (AID 930);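 also: HeLa cells stably expressing the EGFP-705 splicing reporter; GFP fluorescence per well restored by corrected splicing of the IVS2-705 intron in EGFP; % of control where 0% means no effect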
Method in brief: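 HeLa cells stably carrying EGFP interrupted by mutant beta-globin intron 2 (IVS2-705) treated 2 days at 37C with compound; 500 nM antisense PNA as control. Correct splicing read as total peak GFP intensity per well by laser-scanning cytometry.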

[12] = qHTS Assay for Lipid Storage Modulators (AID 1519; calls by dose curve); settings: Drosophila S3 cells, BODIPY lipid droplet/cell ratio, laser cytometry, cells loaded with oleic acid
Method in brief: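 Cells seeded at 5,000 per well were treated with compounds over a concentration series and loaded with oleic acid (400 uM, as added). Lipid droplet fluorescence (488 nm excitation, 500-530 nm channel) was read by laser-scanning cytometry and normalized to 20 uM Triacsin C.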

[13] = molecular target: Ubiquitin carboxyl-terminal hydrolase 1 (Homo sapiens) (UniProt O94782); assay: Inhibitors of USP1/UAF1: Pilot qHTS (AID 504865); also: nearly all actives have a fitted effect of over 35% in size; also: potency is read from the fitted curve at half-maximal effect
Chain of Ubiquitin carboxyl-terminal hydrolase 1 (Homo sapiens) (O94782 whole entry, looked up): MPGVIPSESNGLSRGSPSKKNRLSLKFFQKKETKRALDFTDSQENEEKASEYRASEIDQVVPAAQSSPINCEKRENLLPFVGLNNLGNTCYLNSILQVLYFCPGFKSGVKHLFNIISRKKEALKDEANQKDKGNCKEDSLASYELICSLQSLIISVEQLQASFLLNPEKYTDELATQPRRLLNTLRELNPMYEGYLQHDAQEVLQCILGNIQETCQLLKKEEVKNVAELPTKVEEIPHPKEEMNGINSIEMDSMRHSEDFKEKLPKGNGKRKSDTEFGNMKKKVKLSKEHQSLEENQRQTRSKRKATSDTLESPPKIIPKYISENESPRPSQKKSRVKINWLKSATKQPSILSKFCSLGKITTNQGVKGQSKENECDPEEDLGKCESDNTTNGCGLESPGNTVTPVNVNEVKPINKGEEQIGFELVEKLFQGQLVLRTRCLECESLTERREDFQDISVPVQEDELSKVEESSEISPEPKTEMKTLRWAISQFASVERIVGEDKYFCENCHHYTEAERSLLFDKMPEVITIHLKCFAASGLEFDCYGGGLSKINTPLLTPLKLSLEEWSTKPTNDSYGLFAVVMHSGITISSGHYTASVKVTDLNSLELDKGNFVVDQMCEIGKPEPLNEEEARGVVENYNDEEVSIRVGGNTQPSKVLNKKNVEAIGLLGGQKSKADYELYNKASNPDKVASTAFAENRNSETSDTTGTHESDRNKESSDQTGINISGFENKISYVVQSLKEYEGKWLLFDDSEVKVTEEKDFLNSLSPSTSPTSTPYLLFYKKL
Method in brief: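 1nM USP1/UAF1 + cpd, 15 min RT; start w/ Ub-Rho 150nM final; kinetic FL 480/540 nm, 6 reads q60 s. Buffer 50mM HEPES pH 7.8, 0.5mM EDTA, 1mM TCEP, 0.01% Tween-20, 0.1 mg/ml BSA.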

[14] = Stat Signaling Pathway (AID 446; active = well fitted curve in either direction with a large enough effect, not every such curve was filed as active;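 also: ME-180 cervical cancer cells given 40 pM IL-6 alongside compound; SIE-controlled beta-lactamase reporter measured as 460/530 nm FRET emission ratio; % is scaled to controls: 0 for no effect and ±100 for the full control effect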); settings: ME-180 (cervical carcinoma) SIE beta-lactamase reporter, IL-6 stimulated, 5 h; at 7.69 µM (top of the series) unless noted
Method in brief: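 Overnight-plated ME-180 cells bearing a STAT Inducible Element beta-lactamase reporter; 5 h co-exposure to compound and 40 pM IL-6; values normalized to 300 pM IL-6 and 125 nM JAK inhibitor controls.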

[15] = Primary qHTS for small molecule stabilizers of the endoplasmic reticulum resident proteome: Secreted ER Calcium Modulated Protein (SERCaMP) assay (AID 1508630); also: % is scaled to controls: 0 for no effect and ±100 for the full control effect
Method in brief: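 The SH-SY5Y reporter protocol was run at 3 concentrations up to 38.3 uM (primary) or 11 concentrations (follow-up): 16 h compound, 100 nM thapsigargin for 4 h, then extracellular luciferase luminescence.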

[16] = molecular target: Cytochrome P450 2D6 (Homo sapiens) (UniProt P10635); assay: Cytochrome P450 family 2 subfamily D member 6 (CYP2D6) small molecule antagonists: luciferase biochemical (cell-free) qHTS assay (AID 1645840; active = well fitted curve in the direction sought with a large enough effect in the repeat runs; an effect the other way counts as inactive or inconclusive; also: % is scaled to controls: 0 for no effect and ±100 for the full control effect; nearly all actives have a fitted effect of over 55% in size)
Chain of Cytochrome P450 2D6 (Homo sapiens) (P10635 whole entry, looked up): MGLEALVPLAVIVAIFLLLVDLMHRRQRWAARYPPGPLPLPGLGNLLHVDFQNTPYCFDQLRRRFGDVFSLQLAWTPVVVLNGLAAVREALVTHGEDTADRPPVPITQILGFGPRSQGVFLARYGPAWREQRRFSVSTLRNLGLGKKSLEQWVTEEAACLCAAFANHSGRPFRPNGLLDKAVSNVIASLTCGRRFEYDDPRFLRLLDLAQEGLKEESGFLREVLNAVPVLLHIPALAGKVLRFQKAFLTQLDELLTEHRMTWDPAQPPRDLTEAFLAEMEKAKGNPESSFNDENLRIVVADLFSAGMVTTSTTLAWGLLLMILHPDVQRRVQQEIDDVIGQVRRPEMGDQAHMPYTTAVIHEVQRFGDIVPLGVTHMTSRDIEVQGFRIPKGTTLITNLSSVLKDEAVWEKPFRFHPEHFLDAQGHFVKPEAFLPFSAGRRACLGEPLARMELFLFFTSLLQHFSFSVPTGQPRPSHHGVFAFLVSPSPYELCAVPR
Method in brief: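 P450-Glo CYP2D6 system: proluciferin substrate converted by enzyme to luciferin, read by luminescence proportional to activity. Enzyme-substrate mix with compound 10 min at room temperature, then NADPH regeneration 1 h before detection reagent.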

[17] = molecular target: Cytochrome P450 1A2 (Homo sapiens) (UniProt P05177); assay: p450-cyp1a2 (AID 410; calls by dose curve; also: potency is read from the fitted curve at half-maximal effect)
Chain of Cytochrome P450 1A2 (Homo sapiens) (P05177 whole entry, looked up): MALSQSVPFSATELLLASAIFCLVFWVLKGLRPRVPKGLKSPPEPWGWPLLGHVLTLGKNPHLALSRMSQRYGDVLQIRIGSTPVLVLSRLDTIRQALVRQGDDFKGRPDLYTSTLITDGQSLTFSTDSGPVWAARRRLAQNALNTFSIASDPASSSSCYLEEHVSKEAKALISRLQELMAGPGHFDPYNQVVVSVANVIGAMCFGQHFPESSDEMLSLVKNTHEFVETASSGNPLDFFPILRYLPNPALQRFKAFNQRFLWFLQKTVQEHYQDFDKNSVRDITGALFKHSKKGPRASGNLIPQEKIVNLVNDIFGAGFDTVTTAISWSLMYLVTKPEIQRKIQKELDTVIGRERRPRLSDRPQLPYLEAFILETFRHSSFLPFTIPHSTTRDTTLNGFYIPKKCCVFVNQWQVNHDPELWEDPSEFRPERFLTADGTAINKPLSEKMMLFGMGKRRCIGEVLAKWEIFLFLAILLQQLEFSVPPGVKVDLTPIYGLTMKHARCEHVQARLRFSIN
Method in brief: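 O-Demethylation of luciferin 6' methyl ether by human CYP1A2 is monitored as luciferase luminescence. Substrate sits at Km (100uM); enzyme is 20nM. Values are scaled to 57 uM furafylline as maximal inhibition.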

[18] = measured here: cell count channel max response
[19] = measured here: lipid channel max response

O=c1ccc2cc(O)c(O)cc2o1
inactive: activity change, negative = inhibition [1] 12.2% [at 17.2 µM] | activity change, negative = inhibition [2] 28.9% [at 17.2 µM] | Potency [3] > 20.6 µM | Potency [4] > 20.6 µM | Potency [5] | Potency [6] | Potency [7] | Potency [8] | Potency [9] | outcome [11] | activity change, negative = inhibition ([12]; at 25.7 µM (top of the series)) -3.37% | activity change, negative = inhibition ([12]; at 57.5 µM (top of the series)) -7.91% | Potency [13]
-18.9% and -8.28%: max response [12, 19]
active: Potency [10] 10 µM
-16.4% and -4.98%: max response [12, 18]

CC(C)NC(=O)N1CC[C@@]2(CCCN(C(=O)c3ccco3)C2)C1
inactive: activity change, negative = inhibition [1] -6.33% | activity change, negative = inhibition [2] 5.58% | activity, negative = inhibition [14] 8.1% | Potency [4] > 46 µM | Potency [5] | Potency [6] | outcome [15]

CCCCCC/C=C\CCCCCCCc1cccc(O)c1C(=O)O
inactive: Potency [7] | Potency [9] | outcome [11] | activity change, negative = inhibition ([12]; at 57.5 µM (top of the series)) 8.36% | Potency [16]
active: Potency [13] 79.4 µM
17.7%: max response [12, 19]
7.08%: max response [12, 18]

N#CCCn1c(=O)c(-c2ccc(F)cc2)nc2cnc(Oc3cccc(Cl)c3)nc21
inactive: Potency [3] > 9.22 µM | Potency [4] > 46 µM | Potency [5] | Potency [6] | outcome [15]
active: Potency [17] 0.501 µM
